Read-out in test [1]: Collagen I, COL1A1 (gene 1277)
Kind of test: BSK_MyoF_CollagenI: BioMAP Diversity Plus: MyoF Assay for Collagen I Biomarker Activity (AID 2284238). The following applies: primary human lung fibroblasts. The gist of the method:
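ELISA readout of Collagen I after 24 h chemical treatment of primary human lung fibroblast cultures; gain of signal scored relative to DMSO vehicle baseline.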

Read-out in test [2]: Collagen III, COL3A1 (gene 1281)
As to the kind of experiment: BSK_MyoF_CollagenIII: BioMAP Diversity Plus: MyoF Assay for Collagen III Biomarker Activity (AID 2284239). The following applies: primary human lung fibroblasts. The gist of the method:
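Lung fibroblast culture; 24 h compound exposure; collagen III by ELISA; gain-of-signal fit vs DMSO baseline.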

Read-out in test [3]: Actin alpha 1 (ACTA1), ACTA1 (gene 58)
Kind of test: BSK_MyoF_ACTA1: BioMAP Diversity Plus: MyoF Assay for Actin alpha 1 (ACTA1) Biomarker Activity (AID 2284244). The following applies: primary human lung fibroblasts. Put shortly:
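Cells were exposed to chemical for 24 h before a-SMA levels were quantified by ELISA in human lung fibroblasts. Increases were fitted against DMSO as negative control; parallel SRB staining (0.1% after 10% TCA fixation, 560 nm) assessed cytotoxicity.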

Read-out in test [4]: Interleukin 2 (IL2), IL2 (gene 3558)
As to the kind of experiment: BSK_BT_xIL2: BioMAP Diversity Plus: BT Assay for Interleukin 2 (IL2) Biomarker Activity (AID 2284245). To be noted: primary human B cells with PBMC. Put shortly: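 The BT system combines human B cells with peripheral blood mononuclear cells. Twenty-four hours after chemical dosing, secreted IL-2 was measured with xMAP bead technology, and responses were analyzed as increases over DMSO controls.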

Read-out in test [5]: Basic fibroblast growth factor (bFGF), FGF2 (gene 2247)
As to the kind of experiment: BSK_MyoF_bFGF: BioMAP Diversity Plus: MyoF Assay for Basic fibroblast growth factor (bFGF) Biomarker Activity (AID 2284246). The following applies: primary human lung fibroblasts. Put shortly: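 Chemicals are added to human lung fibroblast cultures and incubated 24 h. bFGF is then measured by ELISA, while parallel cultures receive SRB staining for total protein as a cytotoxicity check. Data are fitted upward against DMSO.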

Read-out in test [6]: Collagen IV, COL4A1 (gene 1282)
As to the kind of experiment: BSK_MyoF_CollagenIV: BioMAP Diversity Plus: MyoF Assay for Collagen IV Biomarker Activity (AID 2284247). The following applies: primary human lung fibroblasts. Put shortly: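 Human lung fibroblast system, 24 h chemical exposure. Endpoint: Collagen IV by ELISA, upward fit vs DMSO.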

Test [7] is described as follows: TAMU_PeakParms_SingleDonor1434_QT: Texas A&M University (TAMU) 1.5-hr Human Induced Pluripotent Stem Cell (iPSC)-derived Cardiomyocytes Calcium (Ca+2) Flux Assay for Cardiotoxicity: QT (decay-rise ratio) (AID 2284235; active means hit-call score of the fitted dose curve at least 0.9, where 1 is the maximum). The gist of the method: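 Decay/rise ratio of calcium-flux fluorescence scored after 90 min exposure (37C) of donor 1434 iPSC cardiomyocytes to 0.2–100 uM (0.5% DMSO). Beat-cessation and severe-notch points removed; POD is EC05, a 5% rise over DMSO.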

A short description of test [8]: CCTE_Mundy_HCI_Cortical_NOG_NeuronCount: CCTE's Neurite Outgrowth Assay in rat cortical cells for Neuron Count, Mundy Lab (AID 2284236; active means hit-call score of the fitted dose curve at least 0.9, where 1 is the maximum;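 further: neurons counted by imaging betaIII-tubulin and Hoechst stained cortical cells; cells exposed to compound for about 48 hours before fixation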). Put shortly:
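Read-out: neuron number by high-content imaging of betaIII-tubulin (Alexa Fluor-488) and Hoechst-labelled rat primary cortical cells.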

Test [9] is described as follows: CCTE_Mundy_HCI_Cortical_NOG_BPCount: CCTE's Neurite Outgrowth Assay in rat cortical cells for Branch Point Count, Mundy Lab (AID 2284237). Put shortly:
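Measured 50.33 h after dosing, this morphology endpoint uses rat primary cortical cultures labelled for betaIII-tubulin. Branch points are quantified by high-content imaging, with DMSO as negative control and baseline.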

Test [10] in a line: CCTE_Mundy_HCI_hNP1_Casp3_7: CCTE's Caspase-Glo 3/7 Assay in human neuroprogenitor cells for Apoptosis, Mundy Lab (AID 2284240). The gist of the method:
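Neuroepithelial-lineage stem cells from WA09 embryonic cells were treated with chemicals after 40–44 h of culture. Twenty-four hours later, caspase-3/7 activation was detected luminescently after a 30 min room-temperature reagent step, with DMSO as baseline.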

A short description of test [11]: CCTE_Mundy_HCI_hNP1_CellTiter: CCTE's Cell Titer-Glo 2 Assay in human neuroprogenitor cells for Viability, Mundy Lab (AID 2284241; active means hit-call score of the fitted dose curve at least 0.9, where 1 is the maximum). Put shortly: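 Measures ATP content in human neural progenitors derived from WA09 embryonic cells. Read-out at 26.5 hours after dosing, with DMSO serving as the negative control and baseline.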
In general terms: In ATP-based viability assays light output follows the ATP content of the culture.

A short description of test [12]: UKN2_HCS_IMR90_cell_viability: Viability Assessment in the University of Konstanz (UKN) Leist Lab Neural Crest Cell Migration Assay in human induced IMR90 Pluripotent Stem Cells (UKN2) (AID 2284233).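 Further: viability of neural crest cells differentiated from IMR90 iPSC measured by calcein-AM fluorescence imaging; cells exposed to compound for 24 h after a 24 h migration phase.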 Put shortly:
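cMINC format, iPSC-derived neural crest (IMR90); 24 h migration (EGF/FGF, N2-S), then 24 h toxicant. Calcein-AM/H-33342 stain 30 min; fluorescence intensity by HCS; DMSO-normalised, bidirectional fitting.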

The nature of test [13]: TAMU_HCS_1.5hr_SingleDonor1434_Cytotoxicity: Cytotoxicity Assessment using High-content Screening (HCS) Fluorescent Imaging for the Texas A&M University (TAMU) 1.5-hr Human Induced Pluripotent Stem Cell (iPSC)-derived Cardiotoxicity Assay (AID 2284234; active means hit-call score of the fitted dose curve at least 0.9, where 1 is the maximum). The gist of the method:
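Nuclear counts from Hoechst 33342 imaging define cytotoxicity here, with EC10 (10% cell-count loss relative to DMSO) as point of departure. iPSC cardiomyocytes received 0.2-100 uM test chemical in 0.5% DMSO for 1.5 h at 37 C.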

Test [14] is described as follows: CCTE_Mundy_HCI_Cortical_Synap_Neur_Matur_NeuronCount: CCTE's Synaptogenesis and Neurite Maturation Assay in rat cortical cells for Neuron Count, Mundy Lab (AID 2284242; active means hit-call score of the fitted dose curve at least 0.9, where 1 is the maximum;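 on AC50: neuron number from Hoechst nuclei and MAP2 staining by high-content imaging; hits reduce neuron count versus DMSO baseline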). Put shortly:
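Cortical cells from rat are plated, treated with AraC at DIV 5, and exposed to test chemicals with a media change at DIV 7. At DIV 12 they are fixed and immunostained (MAP2, synaptophysin), and imaged neuron counts are compared against DMSO controls.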

Test [15] can be described thus: UKN4_HCS_LUHMES_cell_viability: Viability Assessment in the University of Konstanz (UKN) Leist Lab Neurite Outgrowth Assay in human LUHMES cells (UKN4) (AID 2284232). The gist of the method: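 Cells switched to differentiation medium at day 0, replated on day 2 in medium lacking cAMP and GDNF, and compound-treated once attached. Live staining began 23.5 h later, imaging followed at 24 h.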

Inconclusive results are not listed. Activity calls are given as the source filed them. How the source made its calls, unless noted: active means hit-call score of the fitted dose curve at least 0.9, where 1 is the maximum; inactive means score below 0.9.

The text below walks through data of PubChem BioAssay (EPA / NIEHS).

`O=S1(=O)CC(Cl)(Cl)C(Cl)(Cl)C1`: the AC50 was 1520 nM (active) in test [1]; 1890 nM (active) in test [2]; 1130 nM (active) in [3]; 703 nM (active) in [4]; 2060 nM (active) in test [5]; 1850 nM (active) in [6].

As for `N#CCCNCCC#N`, the outcome in test [7], in [8], in test [9], in [10] and in test [11] was inactive.

Turning to `c1ccc2scnc2c1`, the call in [12], in test [8], in test [9] and in test [10] was inactive.

`CCOC(=O)C=Cc1ccccc1`: the result in test [1], in [2], in test [3], in [4], in test [5] and in test [6] was inactive.

As to `C=CC(=O)OCC(CO)(COC(=O)C=C)COC(=O)C=C`, the AC50 in test [1] is 2350 nM (active); in [2], 1250 nM (active); in test [3] it was 1390 nM (active); in test [4] it was 1270 nM (active); in test [5], 1620 nM (active). In test [6], the result was inactive.

For `CC/C(=C(\c1ccccc1)c1ccc(OCCN(C)C)cc1)c1ccccc1`, in test [13], the AC50 is 82100 nM (active). Also, in test [7], the outcome was inactive.

For `CCCCC(CC)COC(=O)COc1ccc(Cl)cc1C` (centres undefined), the outcome in test [12], in [8] and in test [9] was inactive. For the same molecule, the values for the concentration at half-maximal activity (AC50) in [10] and in [14] were 50000 nM (active) and 11900 nM (active), respectively.

With `Nc1ccc(N)c([N+](=O)[O-])c1`, the result in test [1], in test [2], in test [3], in test [4], in test [5] and in test [6] was inactive.

Turning to `CC(C)Cc1ccc(C(C)C(=O)O)cc1` (centres undefined), the call in [15], in test [12], in test [9], in [1], in test [2] and in [10] was inactive. Also, the molecule was called inactive in test [11], in [14], in [3], in [4], in test [5] and in test [6].

For the molecule `c1ccc2c(c1)-c1ccc3ccc4cccc5cc-2c1c3c45`, the outcome in test [1], in [3] and in [5] was inactive. In addition, the concentration at half-maximal activity (AC50) in test [2] is 10000 nM (active); in test [4], 709 nM (active); in [6] it was 91.8 nM (active).

Consider `CCCCCCCC1CCCC1=O` (centres undefined), for which the AC50 is 32600 nM (active) in test [1] and 32700 nM (active) in test [2]. Also, the outcome in test [3], in [4], in test [5] and in [6] was inactive.

By AC50 is commonly meant the concentration at which the activity in the assay is half-maximal.
